Laboratory results published in PubChem BioAssay (NCI).
About 79,000 compounds went through this panel and 15% of them were active in at least one assay; those are over-represented in the sample as a whole. Calls of active or inactive are those of the source. Cut-off read from the data, not from the text of the source: active = growth inhibition above about 70%; inactive = the rest.

Assays:
[1] = NCI Yeast Anticancer Drug Screen. Data for the mec2-1 strain (AID 157); conditions: S. cerevisiae mec2-1 strain, hits give high values
In short: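 Each compound was tested on mec2-1 yeast, a strain altered in DNA damage repair or cell cycle control. Growth inhibition is reported relative to vehicle.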

[2] = NCI Yeast Anticancer Drug Screen. Data for the sgs1 mgt1 strain (AID 161);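 note: 0% = growth of cultures given vehicle only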; conditions: S. cerevisiae sgs1 mgt1 strain, hits give high values
In short: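 Inhibition of yeast growth, normalised to vehicle-treated controls, is reported for a strain bearing genetic alterations in DNA damage repair.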

[3] = NCI Yeast Anticancer Drug Screen. Data for the CLN2oe strain (AID 163);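 note: 0% = growth of vehicle-only control cultures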; conditions: S. cerevisiae CLN2oe strain, hits give high values
In short: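 First, the altered yeast strain was treated with each compound; second, its growth was measured; finally, inhibition was derived by comparison with vehicle controls.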

[4] = NCI Yeast Anticancer Drug Screen. Data for the cln2 rad14 strain (AID 165);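 note: 0% = growth equal to vehicle treated cultures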; conditions: S. cerevisiae cln2 rad14 strain, hits give high values
In short: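 Test compounds were added to cln2 rad14 yeast cultures; inhibition of growth was then determined by comparison with vehicle treatment.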

[5] = NCI Yeast Anticancer Drug Screen. Data for the bub3 strain (AID 167); conditions: S. cerevisiae bub3 mutant strain, hits give high values
In short: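 Yeast carrying a defined mutation is treated with each compound, and growth is compared with that of vehicle-exposed cells to give inhibition.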

[6] = NCI Yeast Anticancer Drug Screen. Data for the wt2 strain (AID 169);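 note: 0% = growth of vehicle-treated yeast cultures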; conditions: S. cerevisiae wt2 strain growth inhibition, hits give high values
In short: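 The panel's yeast strains carry defined changes in DNA repair or cell cycle genes. Each strain is grown with compound, and growth loss is scored relative to vehicle.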

[7] = NCI Yeast Anticancer Drug Screen. Data for the mlh1 strain (AID 171);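 note: 0% = growth of vehicle-treated control cultures of the same strain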; conditions: S. cerevisiae mlh1 strain growth inhibition, hits give high values
In short: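 Inhibition values reflect reduced yeast growth in the presence of compound, referenced to vehicle controls, using a strain chosen for its alteration in DNA repair or cell cycle control.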

[8] = NCI Yeast Anticancer Drug Screen. Data for the sgs1 strain (AID 173);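 note: 0% = growth of vehicle-only control cultures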; conditions: S. cerevisiae sgs1 mutant, hits give high values
In short: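 Vehicle-treated cultures served as reference for growth inhibition of a yeast strain altered in DNA damage repair or cell cycle control after compound exposure.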

[9] = NCI Yeast Anticancer Drug Screen. Data for the mlh1 rad18 strain (AID 175); conditions: S. cerevisiae mlh1 rad18 strain growth inhibition, hits give high values
In short: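 Inhibition values reflect reduced growth of mutant yeast versus vehicle-treated controls following compound exposure; the mutations affect DNA damage repair.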

[10] = NCI Yeast Anticancer Drug Screen. Data for the rad18 strain (AID 177); conditions: S. cerevisiae rad18 mutant growth inhibition, hits give high values
In short: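 Steps: expose repair-mutant yeast to compound; measure growth; express as inhibition relative to vehicle control.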

[11] = NCI Yeast Anticancer Drug Screen. Data for the rad52 strain (AID 147);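 note: 0% = growth of vehicle-treated control cultures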; conditions: S. cerevisiae rad52 mutant growth inhibition, hits give high values
In short: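 Inhibition of yeast growth, referenced to vehicle controls, was the measured output for a strain with defective DNA damage repair.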

[12] = NCI Yeast Anticancer Drug Screen. Data for the wt1 strain (AID 149);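 note: 0% = growth of vehicle-treated wt1 cultures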; conditions: S. cerevisiae wt1 strain (SPY 50644) growth inhibition, hits give high values
In short: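 wt1 yeast, compound-treated; % growth inhibition vs vehicle control.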

[13] = NCI Yeast Anticancer Drug Screen. Data for the rad50EPP+ strain (AID 151);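 note: 0% = growth of vehicle-treated control cultures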; conditions: S. cerevisiae rad50 mutant strain, hits give high values
In short: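 Genetically defined yeast (rad50EPP+, DNA damage repair alteration) is grown with compound, and inhibition of growth is expressed relative to vehicle-treated controls.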

[14] = NCI Yeast Anticancer Drug Screen. Data for the mgt1 strain (AID 153); conditions: S. cerevisiae mgt1 mutant growth inhibition, hits give high values
In short: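 In the mgt1 strain, test compounds were added and growth inhibition was determined relative to vehicle-treated controls.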

[15] = NCI Yeast Anticancer Drug Screen. Data for the rad50 strain (AID 155);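 note: 0% = growth of vehicle-only cultures of the same strain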; conditions: S. cerevisiae rad50 strain growth inhibition, hits give high values
In short: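 Genetically altered yeast (DNA repair pathway); compound treatment; growth inhibition vs vehicle ctrl.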

[16] = NCI Yeast Anticancer Drug Screen. Data for the rad14 strain (AID 159);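 note: 0% = growth of vehicle-treated control cultures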; conditions: S. cerevisiae rad14 strain growth inhibition, hits give high values
In short: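 Test compounds were applied to a repair-deficient yeast strain. Its growth was then compared with that of cultures given vehicle alone, and inhibition was expressed relative to those controls.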

[17] = at 5.0 µM (retest, dose inferred, filed as 0.5)
[18] = at 50.0 µM (retest, dose inferred, filed as 5.0)

Measured: growth inhibition

CCCCCCCCCCCCCCN
active: [1]; [17] 100% | [1]; [18] 96% | [1]; at 50.0 µM 92.1% | [1]; at 100.0 µM 99% | [2]; [18] 99% | [2]; at 50.0 µM 90.8% | [3]; at 100.0 µM 98% | [4]; [18] 99% | [4]; at 50.0 µM 88.2% | [5]; [18] 99% | [5]; at 50.0 µM 90.7% | [5]; at 100.0 µM 98% | [6]; at 100.0 µM 99% | [7]; at 100.0 µM 98% | [8]; at 100.0 µM 98% | [9]; [17] 100% | [9]; [18] 97% | [9]; at 50.0 µM 91.2% | [10]; at 100.0 µM 98%
inactive: [1]; at 11.0 µM -9% | [1]; at 33.0 µM 38% | [2]; [17] -20% | [3]; at 1.2 µM 6% | [3]; at 3.7 µM 6% | [3]; at 11.0 µM -14% | [3]; at 33.0 µM 37% | [4]; [17] 24% | [5]; at 1.2 µM 25% | [5]; at 3.7 µM 7% | [5]; [17] 31% | [5]; at 11.0 µM 21% | [5]; at 33.0 µM 58% | [6]; at 1.2 µM 3% | [6]; at 3.7 µM -1% | [6]; at 11.0 µM 4% | [6]; at 33.0 µM 27% | [7]; at 1.2 µM -3% | [7]; at 3.7 µM 8% | [7]; at 11.0 µM 2% | [7]; at 33.0 µM 16% | [8]; at 1.2 µM 10% | [8]; at 3.7 µM 16% | [8]; at 11.0 µM 19% | [8]; at 33.0 µM 65% | [10]; at 1.2 µM -3% | [10]; at 3.7 µM 4% | [10]; at 11.0 µM 5% | [10]; at 33.0 µM 24%

O=C1C(=O)c2cccc([N+](=O)[O-])c2-c2ccccc21
inactive: [11]; at 1.2 µM 6% | [11]; at 3.7 µM -4% | [11]; at 11.0 µM 37% | [12]; at 1.2 µM 2% | [12]; at 3.7 µM 20% | [12]; at 11.0 µM 18% | [13]; at 1.2 µM -2% | [13]; at 3.7 µM -14% | [13]; at 11.0 µM 24% | [14]; at 1.2 µM 2% | [14]; at 3.7 µM -2% | [14]; at 11.0 µM 6% | [15]; at 1.2 µM -78% | [15]; at 3.7 µM -4% | [15]; [17] 19% | [15]; at 11.0 µM 55% | [1]; at 1.2 µM 5% | [1]; at 3.7 µM 9% | [1]; [17] 31% | [1]; at 11.0 µM 10% | [16]; at 1.2 µM 11% | [16]; at 3.7 µM 20% | [16]; at 11.0 µM 62% | [3]; at 1.2 µM -6% | [3]; at 3.7 µM -5% | [3]; at 11.0 µM -1% | [4]; [17] 1% | [5]; at 1.2 µM 32% | [5]; at 3.7 µM 35% | [5]; [17] 53% | [5]; at 11.0 µM 47% | [6]; at 1.2 µM 30% | [6]; at 3.7 µM 47% | [6]; at 11.0 µM 66% | [7]; at 1.2 µM -3% | [7]; at 3.7 µM -1% | [7]; at 11.0 µM 3% | [8]; at 1.2 µM 16% | [8]; at 3.7 µM 11% | [8]; at 11.0 µM 35% | [9]; [17] 37% | [10]; at 1.2 µM 1% | [10]; at 3.7 µM 6% | [10]; at 11.0 µM 15%
active: [11]; at 33.0 µM 99% | [11]; at 100.0 µM 97% | [12]; at 33.0 µM 100% | [12]; at 100.0 µM 98% | [13]; at 33.0 µM 99% | [13]; at 100.0 µM 98% | [14]; at 33.0 µM 99% | [14]; at 100.0 µM 98% | [15]; at 33.0 µM 99% | [15]; [18] 98% | [15]; at 50.0 µM 98.5% | [15]; at 100.0 µM 96% | [1]; at 33.0 µM 99% | [1]; [18] 99% | [1]; at 50.0 µM 99.2% | [1]; at 100.0 µM 97% | [16]; at 33.0 µM 99% | [16]; at 100.0 µM 98% | [3]; at 33.0 µM 99% | [3]; at 100.0 µM 98% | [4]; [18] 98% | [4]; at 50.0 µM 97.8% | [5]; at 33.0 µM 99% | [5]; [18] 98% | [5]; at 50.0 µM 98.8% | [5]; at 100.0 µM 99% | [6]; at 33.0 µM 99% | [6]; at 100.0 µM 98% | [7]; at 33.0 µM 99% | [7]; at 100.0 µM 98% | [8]; at 33.0 µM 99% | [8]; at 100.0 µM 96% | [9]; [18] 98% | [9]; at 50.0 µM 98.8% | [10]; at 33.0 µM 99% | [10]; at 100.0 µM 98%

N#CCC(=O)N/N=C(\c1ccccc1)C(c1ccccc1)C1(O)C(=O)Nc2c(Cl)ccc(Cl)c21 (stereo unspecified)
inactive: [11]; at 1.2 µM 0% | [11]; at 3.7 µM 0% | [11]; at 11.0 µM 3% | [11]; at 33.0 µM 9% | [11]; at 100.0 µM 11% | [12]; at 1.2 µM 0% | [12]; at 3.7 µM 0% | [12]; at 11.0 µM 0% | [12]; at 33.0 µM -1% | [12]; at 100.0 µM -3% | [13]; at 1.2 µM 2% | [13]; at 3.7 µM 10% | [13]; at 11.0 µM 15% | [13]; at 33.0 µM 24% | [13]; at 100.0 µM 32% | [14]; at 1.2 µM 1% | [14]; at 3.7 µM -1% | [14]; at 11.0 µM -3% | [14]; at 33.0 µM -2% | [14]; at 100.0 µM 19% | [15]; at 1.2 µM 5% | [15]; at 3.7 µM 0% | [15]; [17] 7% | [15]; at 11.0 µM 8% | [15]; at 33.0 µM 15% | [15]; [18] 51% | [15]; at 50.0 µM 43.8% | [15]; at 100.0 µM 25% | [1]; at 1.2 µM 3% | [1]; at 3.7 µM 4% | [1]; [17] -11% | [1]; at 11.0 µM 4% | [1]; at 33.0 µM 6% | [1]; [18] 36% | [1]; at 50.0 µM 41% | [1]; at 100.0 µM 11% | [2]; [17] 4% | [2]; [18] 39% | [2]; at 50.0 µM 51.8% | [3]; at 1.2 µM -1% | [3]; at 3.7 µM -2% | [3]; at 11.0 µM -2% | [3]; at 33.0 µM -8% | [3]; at 100.0 µM -11% | [4]; [17] 9% | [4]; [18] 10% | [4]; at 50.0 µM 6.8% | [5]; at 1.2 µM 2% | [5]; at 3.7 µM 5% | [5]; [17] 8% | [5]; at 11.0 µM 11% | [5]; at 33.0 µM 15% | [5]; [18] 30% | [5]; at 50.0 µM 30.3% | [5]; at 100.0 µM 24% | [6]; at 1.2 µM 0% | [6]; at 3.7 µM 8% | [6]; at 11.0 µM -3% | [6]; at 33.0 µM -3% | [6]; at 100.0 µM 1% | [7]; at 1.2 µM 0% | [7]; at 3.7 µM -1% | [7]; at 11.0 µM -1% | [7]; at 33.0 µM 0% | [7]; at 100.0 µM 18% | [8]; at 1.2 µM -1% | [8]; at 3.7 µM 0% | [8]; at 11.0 µM 1% | [8]; at 33.0 µM 11% | [8]; at 100.0 µM 37% | [9]; [17] 6% | [9]; [18] -6% | [9]; at 50.0 µM 69.2% | [10]; at 1.2 µM 3% | [10]; at 3.7 µM 8% | [10]; at 11.0 µM 15% | [10]; at 33.0 µM 24% | [10]; at 100.0 µM 39%
